TDP1 cell CPT – DT40-hTDP1 cell growth loss with CPT | chicken DT40 Tdp1-/-;hTDP1 cells + 20 nM CPT, ATP luminescence, 48 h | Potency, µM (series often up to 46.2 µM), for the others: at the top dose activity change, negative = growth inhibition, actives largely listed as inhibitors | actives 12% (n = 420,000) | AID 686979; note: potency is the fitted concentration of half-maximal effect; % is set by controls: 0 for no effect and ±100 for the full control effect; nearly all actives have a fitted effect of over 55% in size
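Cell growth measured by CellTiter-Glo luminescence after a minimum 48 h, 37 C compound exposure with 20 nM CPT in Tdp1-knockout DT40 cells stably expressing hTDP1, seeded 400/well; qHTS titration format.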
DT40 TDP1 no CPT – qHTS for Inhibitors of human tyrosyl-DNA phosphodiesterase 1 (TDP1): qHTS in cells in absence of CPT; Potency, µM (top dose mostly 46.2 µM), for the others: at the top dose activity change, negative = growth inhibition, most hits filed as inhibitors; actives 15% (n = 420,000); AID 686978, 2013; DT40 Tdp1-/- hTDP1 cells, no CPT, ATP luminescence, 48 h; note: potency is the fitted concentration of half-maximal effect; % is set by controls: 0 for no effect and ±100 for the full control effect; nearly all actives have a fitted effect of over 55% in size
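Camptothecin absent (DMSO only). Human TDP1-complemented DT40 knockout cells, 400 cells/well, 37 °C for minimum 48 hr; ATP measured via CellTiter-Glo, 30 min dark incubation, luminescence.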
SW480 rerep – inducers of DNA re-replication in SW480 colon cancer cells; actives 1.8% (n = 340,000); AID 624297; SW480 DNA re-replication, Hoechst DNA content imaging, 48 h; Potency, µM (series often up to 46.1 µM), for the others: at the highest dose re-replication activation, most hits filed as activators; note: potency is the fitted concentration of half-maximal effect; % of control where 0% means no effect; nearly all actives have a fitted effect of over 55% in size
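Cells (250 per well) received 23 nL compound or DMSO by pin tool and were kept 48 hr at 37 C, 5% CO2. Nuclei were then stained with Hoechst for 40 min and scanned for DNA content.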
IL-1B inflam inh – inflammasome signaling inhibition, IL-1 beta readout; THP-1 LPS/ATP IL-1B secretion, AlphaLISA, 16 h; active compounds read low; activity change, % at 57.5 µM; actives 4.7% (n = 360,000); in the data active = activity change below about -50%; inconclusive = mostly about -30% to -49%; note: % is set by controls: 0 for no effect and ±100 for the full control effect
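THP-1 cells pretreated 1 hr with compounds (up to 57.5 uM final), then stimulated with LPS (250 ng/mL final) plus ATP (1.25 mM final); secreted IL-1B measured by AlphaLISA after 16 hr, decreased signal indicating inhibition.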
Chronic BCR inh – inhibitors of chronic active B-cell receptor signaling. ABC-DLBCL IkBa-CBG/CBR reporter, luminescence ratio, 4 h. Potency, µM (series often up to 46.1 µM), for the others: at the top dose activity change, negative = inhibition, usual class: inhibitors. actives 0.05% (n = 340,000). AID 493014; active = well fitted inhibition curve with a large enough effect in the signal ratio, with a control signal flat, not every such curve was filed as active; inconclusive = small, poorly fitted or top-dose-only effect, or effect the other way, or a change in a side signal; the % refers to the signal ratio;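 note: potency is the fitted concentration of half-maximal effect; plate controls were basal doxycycline-induced cells for no effect and cells given 10 µM MG132 for full effect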
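Concentration-response series (up to 46 uM) were applied to TMD8 dual-reporter cells for 4 h at 37C with doxycycline. Green/red ratio, after filter-overlap correction, defined %Activity; red signal alone was normalised to basal cells and zero luminescence.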
MCF10A rerep – induces DNA re-replication in MCF 10a normal breast cells | MCF 10A DNA re-replication, Hoechst nuclear intensity, 48 h | Potency, µM (titrated, usually from 46.1 µM), without a hit: at the top dose activity, positive = re-replication, most hits filed as activators | actives 2.9% (n = 350,000); note: potency is the fitted concentration of half-maximal effect; % of control where 0% means no effect; nearly all actives have a fitted effect of over 50% in size
* = called active by the depositor; ? = inconclusive; . = no result given; [ ] = remark or other dose. A selection: hits, their analogues and other compounds. The true share with any hit is near 19%. Unless noted, calls come from the whole dose curve; as a rule, active = well fitted curve in the direction sought with a large enough effect; inconclusive = small, poorly fitted or top-dose-only effect, or another doubt; inactive = no such curve, though single readings can be large; an effect the other way counts as inactive or inconclusive.

SMILES | TDP1 cell CPT | DT40 TDP1 no CPT | SW480 rerep | IL-1B inflam inh | Chronic BCR inh | MCF10A rerep
CS(=O)(=O)N1CCN(c2ccccc2NC(=O)c2ccc(Br)o2)CC1 | -25.9% | -20.1% | 1.8% | ? | 11.2% | ?
CNS(=O)(=O)c1ccc(C(=O)NCC(=O)NC(C)c2cccs2)cc1 (stereo not drawn) | -11.3% | 19.8% | 31.7% | 0.0 | 0.7% | -6.3%
COC(=O)c1c(C)c2c(C)cc3ccccn3c-2c1C(=O)OC | ? | 29.1µM* | 1.7% | -4.9 | 17.7% | -0.6%
Cc1cc2c(ncn2Cc2ccccc2)c(N)c1C | -5.7% | -27.1% | -0.9% | -3.0 | -0.5% | 6.0%
COc1ccc(Cl)cc1NC(=O)Cn1c(=O)n(-c2ccc(C)cc2)c(=O)c2ccc(C(=O)NCc3ccccc3Cl)cc21 | 4.61µM* | ? | . | . | . | .
COc1ccc(C2=Nc3ccccc3N(C(=O)c3ccc(C(F)(F)F)cc3)C2C(=O)Nc2ccc3c(c2)OCCO3)cc1 (stereo not drawn) | 6.7% | -16.1% | . | 2.3 | . | .
Cc1ccc(NC(=O)COC(=O)c2ccc(Cl)nc2)cc1S(=O)(=O)N1CCCCC1 | -13.0% | -4.0% | -21.7% | -15.0 | ? | 15.5%
Nc1ccccc1C(=O)C[C@H](N)C(=O)O | -2.8% | -11.7% | -69.2% | 8.1 | . | -13.2%
O=C(Nc1ccc([N+](=O)[O-])cc1)N1CCc2ccccc2C1 | -22.8% | ? | -2.8% | -89.9* | -1.6% | ?
Cc1cc(C)c(C#N)c(Nc2ccccc2Cl)n1 | 5.9% | 2.2% | -8.1% | 18.4 | -2.2% | -1.1%
COc1ccc(S(=O)(=O)N(C)C)cc1NCC(=O)Nc1ccc(Br)cc1F | 13µM* | 29.1µM* | -2.6% | ? | 9.3% | 3.3%
C=CCc1cc(/C=C2/NC(=O)NC2=O)cc(OCC)c1O | 4.0% | ? | 2.4% | 11.9 | ? | 7.7%
COC(=O)C1=C(C)N(C)C(=O)/C1=C\c1ccco1 | -0.1% | -19.6% | -3.3% | 1.2 | ? | 3.4%
CC(C)(C)OC(=O)N1CCC(c2c(C(=O)Nc3ccc4c(c3)OCCO4)cnn2-c2ccc(F)cc2F)CC1 | 20.6µM* | -108.0% | . | . | . | .
Fc1cccc(CN2CCN(c3nc4nonc4nc3NC3CC3)CC2)c1 | -25.8% | 23.1µM* | 0.0% | 12.1 | 5.5% | -3.1%
Cc1nnc(SCC(=O)Nc2nccs2)n1C(C)C | 2.7% | 1.2% | -10.2% | 8.9 | 5.3% | -1.9%
CN1CCN(C(=O)C2CC(=O)N(c3ccc(Cl)cc3)C2)CC1 (stereo not drawn) | -1.1% | -1.5% | -13.1% | 19.3 | 5.9% | -13.1%
O=C(N[C@@H]1c2ccccc2C2(CCN(C(=O)c3ccc4c(c3)OCCO4)CC2)[C@H]1O)c1cccnc1 | ? | -4.4% | . | . | . | .
C=CCN(c1ccccc1OC)S(=O)(=O)c1ccc(Cl)c(C(=O)NCc2ccco2)c1 | 18.4µM* | 13µM* | . | 26.0 | . | .
CC(C)c1ccc(NC(=O)CN2C(=O)COc3ccc(S(=O)(=O)N4CCOCC4)cc32)cc1 | 0.4% | -31.0% | -1.7% | 7.0 | 2.6% | 26.1%
O=C(NCCN1CCc2ccccc2C1)Nc1ccc([N+](=O)[O-])cc1 | ? | 23.1µM* | -11.1% | 1.3 | ? | 28.5%
COc1ccc(CN2CCOc3ccc(CN4CCC(O)(c5cccnc5)CC4)cc3C2)c(C)c1C | ? | 16.4µM* | . | . | . | .
CC1CCCN(CCCOc2ccccc2-c2ccccc2)C1 (stereo not drawn) | ? | 23.1µM* | 27.0% | -81.6* | 3.5% | 4.1%
